# Laboratory results as given in PubChem BioAssay AID463173 (ICCB-Longwood Screening Facility, Harvard Medical School, 2010).
# The whole screen tested about 52,000 compounds, of which about 4,300 (8.3%) were called active. The entries come from a sample that favours actives as a whole. A number with no mark means an inactive call. Cut-off read from the data, not from the text of the source: active = survival mostly below about 52% (no sharp cut-off); inactive = mostly above about 56%.
# Test system: DeltatarO mutant
# Assay: S. aureus survival, RN4220 and DeltatarO strains – OD600, teichoic acid synthesis inhibitors, primary screen (AID 463173)
# Conditions: S. aureus RN4220 wild type/DeltatarO growth, OD600, 18 h, active compounds read low, screened at 18.75 µg/mL (by protocol)
row,SMILES,survival
1,Cc1ccc(NC(=O)c2c(NC(=O)Cc3ccccc3)sc3c2CCCC3)cc1,28% (active)
2,O=C(Nc1nc2c(F)cccc2s1)c1ccc(S(=O)(=O)N2CCCc3ccccc32)cc1,102%
3,O=C(N=Nc1c(O)[nH]c2ccccc12)C1C2CCCCC21 (stereo not given),95%
4,CCn1nc(-c2ccccc2)c(-c2ccccc2)c(C(=O)Nc2ccccc2C(N)=O)c1=O,77%
5,CC(C)(C)C1CCc2c(sc(NC(=O)c3ccccc3F)c2C(=O)NCc2ccco2)C1 (stereo not given),61%
6,COc1ccc(CN(C)c2ccc(-c3nc(-c4ccccc4)no3)cc2[N+](=O)[O-])cc1,71%
7,CCOC(=O)c1ccccc1NC(=O)c1c2c(nc3ccccc13)C(=O)N(C1CCCCC1)C2,75%
8,CCCCn1c(CNC(=O)C23CC4CC(CC(C4)C2)C3)nnc1SCC(=O)Nc1ccccc1,54%
9,COc1ccc(OC)c(/C=N/c2ncn[nH]2)c1,101%
10,O=C(CCc1cn(Cc2ccccc2Cl)c2ccccc12)NC1CCCCC1,71%
11,COc1ccc2c(c1)CC(C(=O)NCCN1CCN(c3cccc(C)c3C)CC1)CO2 (stereo not given),76%
12,CC(C)S(=O)(=O)c1oc(-c2ccc(F)cc2)nc1S(=O)(=O)c1ccc(F)cc1,22% (active)
13,COc1ccc(-c2noc(-c3ccc(NC(C)c4ccccc4)c([N+](=O)[O-])c3)n2)cc1OC (stereo not given),65%
14,O=C(Nc1ccc(Cl)c(-c2nc3cc(Cl)ccc3o2)c1)c1cc2ccccc2o1,70%
15,Cc1oc(-c2ccccc2F)nc1CS(=O)(=O)CC(=O)N1CCN(c2ccccc2)CC1,77%
16,Cc1ccc(S(=O)(=O)c2nc(S(=O)(=O)c3ccc(C)cc3)c(NCCCOC(C)C)s2)cc1,75%
17,O=C(c1ccc(Cl)cc1)C1CCN(C(=O)N2CCOCC2)CC1,66%
18,COc1cc(Cl)c(C)cc1NC(=O)CCc1c(C)nc2cc(-c3cccc(F)c3)nn2c1C,74%
19,O=C(CSc1ncc(-c2ccccc2)[nH]1)Nc1cccc(C(F)(F)F)c1,12% (active)
20,O=C(NCn1nc(-c2ccccc2)nc1-c1ccccc1)c1cccnc1,67%
21,COc1ccccc1N1CCN(C(=O)c2cc(-c3ccc(C)c(F)c3)on2)CC1,66%
22,COc1ccc(-c2cn3c(n2)sc2cc(C(=O)Nc4cccc(SC)c4)ccc23)cc1,59%

row,SMILES,survival
1,COc1ccc(Cn2c(=O)c3oc4ccccc4c3n(Cc3ccccc3)c2=O)cc1,82%
2,Cc1nc(SCC(=O)OC(C)(C)C)c2c3c(sc2n1)CCCC3,7% (active)
3,CCOC(=O)c1cccc(NC(=O)CCc2c(C)nc3c4cccnc4nn3c2C)c1,100%
4,Cc1ccccc1C(=O)Nc1sc2c(c1C(=O)N1CCCCC1)CCC(C(C)(C)C)C2 (stereo not given),-2% (active)
5,CC1=C(C#N)C(c2cccc(Oc3ccccc3)c2)C2=C(CCCC2=O)N1 (stereo not given),54%
6,Cc1ccc(-n2nc(C)c3c(C)cc(=O)n(CC(=O)Nc4cc(Cl)ccc4C)c32)cc1,125%
7,CCOc1ccc(/C=C/C(=O)Nc2sc3c(c2C(=O)OC)CCC3)cc1,75%
8,COc1ccc(N2CCN(Cc3cc(=O)oc4ccc(OC)cc34)CC2)cc1,86%
9,CCOc1ccc(C2=C(C(=O)CC)Sc3nncn3N2C(=O)CC)cc1,17% (active)
10,CCOc1ccc(S(=O)(=O)N(CC(=O)NCc2ccccc2OC)c2ccccc2)cc1,37% (active)
11,Cc1nc(SCC(=O)Nc2nsc(-c3ccc(C(C)(C)C)cc3)n2)c2c3c(sc2n1)CCCC3,78%
12,CCOc1ccc(CCNC(=O)c2cccc(-n3c(C)nc4cccnc43)c2)cc1,90%
13,O=C(Nc1ccc(O)cc1)c1cccc(S(=O)(=O)N2CCOCC2)c1,77%
14,COc1cccc(-n2c(-c3ccco3)nc3c(cnn3-c3ccc(C)cc3)c2=O)c1,52% (active)
15,Cc1ccc(-c2c(C)n3c4c(=O)n(C)c(=O)n(C)c4nc3n2CCCO)cc1,81%
16,COc1cc(OC)c(NC(=O)C(C)n2nc(-c3ccc(C)cc3)c3c(c2=O)CCCC3)cc1Cl (stereo not given),39% (active)
17,Cc1cccc(C)c1NC(=O)CSc1nc2ncccc2o1,79%
18,COc1cccc(C(=O)Nc2ccc(C(=O)OCc3cc(=O)n4nc(C5CC5)sc4n3)cc2)c1,79%
19,COc1ccc(NC(=O)CCNS(=O)(=O)c2cccc3nsnc23)cc1OC,65%
20,CCCc1ccc(OCC(=O)Nc2sc3c(c2C(=O)OCC)CCC(C(C)(C)C)C3)cc1 (stereo not given),125%
21,O=C(CSc1c2c(nc3ccc(Cl)cc13)CCCC2)N1CCN(c2cccc(Cl)c2)CC1,51% (active)
22,Cc1cccc(S(=O)(=O)c2cn(Cc3ccc(F)cc3)c3cc(N4CCCCC4)c(F)cc3c2=O)c1,-2% (active)

row,SMILES,survival
1,CCc1ccc(CNC(=O)c2cc3ccccn3n2)cc1,97%
2,COC(=O)c1ccc(NC(=O)c2c(-c3ccccc3)c(-c3ccccc3)nn(C)c2=O)cc1,58%
3,Cc1c(CC(=O)NCc2ccccc2Cl)c(=O)oc2cc(O)ccc12,44% (active)
4,COc1ccc(-n2nc3ccc(NC(=O)c4ccc(-c5cc(Cl)ccc5Cl)o4)cc3n2)cc1,40% (active)
5,Cc1c(C(=O)OC(C)C)sc(NC(=O)C2c3ccccc3Oc3ccccc32)c1C(=O)OC(C)C,80%
6,C=CCn1c(NC)nc2c1c(=O)[nH]c(=O)n2C,105%
7,CN1C(=O)/C(=C/c2cccs2)SC1=S,113%
8,COc1ccccc1OCCSc1nc2ccccc2n1CC(=O)N1CCOCC1,94%
9,CCOc1ccc(NC(=O)c2oc3ccccc3c2NC(=O)c2c(F)cccc2F)cc1,91%
10,CCOC(=O)c1c(C)oc2ccc(N(C(=O)c3ccncc3)S(=O)(=O)c3ccc(CC)cc3)cc12,60%
11,CCC1CN(C(=O)Nc2ccc(Br)cc2F)c2ccccc2S1 (stereo not given),90%
12,COc1ccccc1N1CCN(CCCNC(=O)c2cnn(-c3cccc(Cl)c3)c2C2CCN(C(=O)OC(C)(C)C)CC2)CC1,87%
13,COc1ccc(-c2nc3ccccc3o2)cc1NC(=O)CSc1ccc(Cl)cc1,72%
14,COc1ccc(CNC(=O)c2sc3nc[nH]c(=O)c3c2C)cc1,75%
15,COc1ccc(C)cc1S(=O)(=O)Nc1cccc(-c2ccc(N3CCCC3)nn2)c1,78%
16,CCOc1ccc(C(=O)NCCn2cc(SCC(=O)Nc3ccccc3)c3ccccc32)cc1,71%
17,CCCCOc1ccc(C2=NC(c3ccncc3)=Nc3ccc(Br)cc3N2)cc1,12% (active)
18,COc1cc(NC(=O)C2CCN(c3cnc4ccccc4n3)CC2)cc(OC)c1OC,-5% (active)
19,CC(=O)c1cccc(NC(=O)C(Cc2ccccc2)NS(=O)(=O)c2ccc(Br)s2)c1 (stereo not given),116%
20,CNC(=O)C1CCC(Cn2c(=O)c3sccc3n(CC(=O)NCc3ccc(F)cc3)c2=O)CC1 (stereo not given),73%
21,COc1ccc(OC)c(-n2c(=O)[nH]c3cc(C(=O)NCCc4ccc(OC)c(OC)c4)ccc3c2=O)c1,76%
22,Cc1oc(-c2cccc(Cl)c2)nc1CN1CCCC(C(=O)NCCc2ccc(Cl)cc2)C1 (stereo not given),-6% (active)

row,SMILES,survival
1,O=C(Nc1ccc2c(c1)oc1ccccc12)c1cccs1,69%
2,O=C(Nc1ccccc1)N1CCN(C(=O)c2nsc3ccccc23)CC1,88%
3,CN(Cc1ccccc1)C(C(=O)NC1CCCCC1)c1ccc(Cl)cc1 (stereo not given),37% (active)
4,COc1cc(OC)cc(C(=O)Oc2c(Sc3ccccc3)c(C)nn2C(C)(C)C)c1,43% (active)
5,CC(C)OCCCNC(=O)CN1C(=O)COc2ccc(S(=O)(=O)N3CCOCC3)cc21,79%
6,Cc1ccc(Nc2c(-c3ccc(N(C)C)cc3)nc3ccccn23)cc1,131%
7,Cc1coc2cc3oc(=O)c(CCC(=O)NCc4ccccc4Cl)c(C)c3cc12,66%
8,COc1ccccc1NC(=O)c1c(C)cc(C)nc1SCC(=O)Nc1ccc(C)cc1,51%
9,Cc1ccc2c(C)c(C(=O)N(Cc3ccc(Cl)cc3)C3CCS(=O)(=O)C3)oc2c1 (stereo not given),34% (active)
10,COc1ccccc1NC(=O)CSc1oc(-c2ccccc2)nc1S(=O)(=O)c1ccc(C)cc1,158%
11,CCOC(=O)C1CCCN(C(=O)c2ccc3c(c2)N(Cc2ccccc2)C(=O)c2ccccc2S3=O)C1 (stereo not given),120%
12,COc1ccc(CN(C)c2ccc(-c3nc(-c4ccc(OC)c(OC)c4)no3)cc2[N+](=O)[O-])cc1,62%
13,Cc1cc(C)c(NC(=O)c2cc(CN3CCOCC3)on2)c(C)c1,70%
14,CCCCN(CCCC)C1=C(C(=O)c2ccccc2)N(C)S(=O)(=O)c2ccccc21,72%
15,Cc1cccc(C)c1Nc1c(-c2ccccn2)nc2ccc(Cl)cn12,135%
16,COc1ccc(Nc2nc(Nc3ccc(OC)cc3OC)nc(N3CCOCC3)n2)c(OC)c1,14% (active)
17,COc1ccc2c(Sc3ccc(Cl)cc3)c(C(=O)N3CCC(C)CC3)[nH]c2c1,64%
18,O=C(NC1CC(=O)N(c2ccccc2)C1)c1ccc(Br)o1 (stereo not given),87%
19,Cc1oc2ccc(NS(=O)(=O)c3ccc(F)cc3)cc2c1C(=O)O,193%
